# aSyn 5UTR act – Activators via SNCA 5'UTR binding, MLPCN. alpha-synuclein 5'UTR reporter, activators screen. activity score, % (tested at 7.5 µM), hits read low. actives 7.1% (n = 300,000). AID 1814, 2009; in the data active = activity score below about -60%
# * = called active by the depositor. Not all results are given here.
SMILES,aSyn 5UTR act
C/C(=N/NC(=O)c1ccoc1C)C12CC3CC(CC(C3)C1)C2,-158*
COc1cc(C)ccc1OCc1cc(C(=O)NCCN2CCOCC2)no1,-124*
Cc1nc2ccccc2c(=O)n1NCc1cc(Br)cs1,-81*
COc1ccc(-c2noc(CCc3ccccc3)n2)cc1,-148*
Cc1cc(C)c2sc(N(CCCN(C)C)C(=O)c3ccc(S(=O)(=O)N(C)C4CCCCC4)cc3)nc2c1,53
O=C(Nc1ccccc1N1CCOCC1)c1ccc2ccccc2n1,-118*
COc1ccccc1Nc1nc(C2(C)CCC(=O)O2)cs1 (stereo not given),-106*
COc1cc2c(cc1OC)CN(c1ncccc1[N+](=O)[O-])CC2,-88*
Cc1ccc2c(c1)N=C(c1ccccc1)CC(C(Cl)Cl)=N2,-74*
COc1ccc2nc(N3CCCCC3)c(C#N)cc2c1,-110*
Cc1nc(-c2ccccc2)nc2[nH]c(=O)n(-c3ccccc3)c(=O)c12,-93*
O=C(N/N=C/c1c(Cl)cccc1Cl)c1n[nH]c2c1CCCC2,-135*
COCCNC(=O)C(c1ccncc1)N(Cc1ccccc1)C(=O)Cn1nnc2ccccc21 (stereo not given),-82*
COc1ccc2nc(C)cc(N/N=C/c3ccc(F)cc3)c2c1,93
O=[N+]([O-])c1ccc(N2CCN(c3ccccc3)CC2)cc1,-80*
Cc1ccc(NC(=O)c2cc3ccccc3o2)cc1Cl,-270*
CC(=O)Nc1cccc(NC(=O)c2ccc(COc3ccccc3)cc2)c1,-142*
O=C(NC(=S)Nc1nc2ccccc2s1)c1cccs1,-136*
Cc1cc(Br)ccc1OCc1nc(-c2cccnc2)no1,-114*
O=c1nc2c(O)cccn2c2c1c(=O)[nH]c1ccccc12,-66*
Cc1ccccc1/C=N/Nc1nc2ccccc2[nH]1,-115*
Cc1cc(C)nc(NC(=O)/C=C/c2ccccc2Cl)n1,-161*
Cc1cccc(OCC(=O)Nc2cccc(O)c2)c1,-162*
Cc1ccc2c(COC(=O)c3ccccc3Cl)cc(=O)oc2c1,-136*
CC1(C)Cc2nc3sc(C(=O)NCCCO)c(N)c3cc2CS1,-92*
SMILES,aSyn 5UTR act
CC(Oc1cccc(Cl)c1)C(=O)Nc1nc(-c2ccccn2)cs1 (stereo not given),64
CCN(CC)CCCNC1=C(Cl)C(=O)c2ccccc2C1=O,76
COc1cc(CNc2ccccc2SC)ccc1O,-72*
O=C(Nc1cccc2nsnc12)c1ccc(-c2ccc(Br)cc2)o1,-157*
COc1cc(/C=C(/C(=O)c2cccs2)c2nc3ccccc3[nH]2)cc(OC)c1O,-224*
COc1ccc(OCc2cc(C(=O)NCC(C)Oc3cccnc3)no2)c(Cl)c1 (stereo not given),-85*
Cc1ccc(SC[C@H](c2ccccc2)N2CCN(C)CCC2=O)cc1,-138*
COc1cccc2c1OC1(C)CC2NC(=O)N1c1cccc(C(=O)Nc2ccc3c(c2)OCCO3)c1 (stereo not given),-67*
Cn1ncc([N+](=O)[O-])c1C(=O)Nc1ccc(C2CCCCC2)cc1,-136*
N#C/C(=C\c1cn(-c2ccccc2)nc1-c1cc2ccccc2o1)c1nc2ccccc2[nH]1,-106*
COc1ccc(Cl)cc1NC(=O)c1cnc2sccn2c1=O,-106*
COc1cccc2cc(NC(=O)C3CCCCC3)c(=O)oc12,-162*
O=C(CSc1nnc(-c2ccc(O)cc2)o1)Nc1ccccc1Br,-132*
Oc1c(Cl)cc(Cl)cc1C=Nc1ccc2c(c1)OCCO2,-63*
O=C(Nc1ccc(-c2nc3ccccc3[nH]2)cc1)c1ccco1,-133*
O=C(COC(=O)/C=C/c1ccccc1Cl)NCCNC(=O)COC(=O)/C=C/c1ccccc1Cl,-63*
Cn1c(S(=O)(=O)Cc2ccc(Cl)cc2)nc2ccccc21,-65*
N#CCC(=O)Nc1ccc(C(=O)OCC(=O)c2ccc3c(c2)OCO3)cc1,-89*
Clc1ccc2nc(N3CCCCC3)sc2c1,-148*
COc1ccc(C(=O)N/N=C(/C)c2cccc(NC(=O)C(F)(F)F)c2)cc1,-108*
O=C(NCc1ccco1)Nc1ccc(Br)cc1,-119*
Cc1nc(/N=C\N(C)C)sc1C(=O)Nc1ccccc1,-79*
O=C(Nc1cccc(S(=O)(=O)N2CCCCC2)c1)c1ccc([N+](=O)[O-])o1,-268*
Cc1[nH]c2ccccc2c1C(=O)CSc1ccccc1,-86*
COC(=O)c1sc(NC(=O)c2cc3c(s2)CCCC3)nc1C,-204*
SMILES,aSyn 5UTR act
O=C1c2ccccc2C(=O)N1CCOc1ccccc1Br,-71*
CCCc1cc(C(=O)Nc2ccc(OC)cc2[N+](=O)[O-])cs1,-100*
CC(Nc1ccc2c(c1)OCCO2)C(=O)N1CCc2ccccc21 (stereo not given),-65*
O=C(NC(=O)c1ccccc1)Nc1ccccn1,64
Cc1ccc(/C=N/Nc2nc(C(C)(C)C)cs2)o1,-123*
Fc1ccc(CSc2ccc(-c3cccs3)nn2)cc1,-121*
NNC(=O)c1cccc(COc2cccc(Br)c2)c1,-86*
COc1ccc(C2C(=O)c3ccccc3C2=O)cc1,-83*
c1csc(-c2ccc3ccccc3n2)c1,-140*
N#C/C(=C(\O)c1ccco1)c1ccccn1,-91*
Cc1ccc(NC2c3ncccc3C(=O)N2c2ccccc2C)cc1C (stereo not given),-168*
CCc1ccc(NC2=NCC(c3ccccc3)S2)cc1 (stereo not given),-140*
Cc1cc2oc3ccc(NCCCn4ccnc4)cc3c(=O)c2cc1C,-86*
COc1ccccc1NC(=O)Cn1nnc(C(=O)NCc2cccs2)c1N,86
O=C(Nc1ccc2c(c1)OCCO2)c1cccc(Br)c1,-150*
Cc1ccc(NC(=O)Nc2cccc(C)n2)cc1,-76*
CCCCC(=O)Nc1ccc(NC(=O)c2ccco2)cn1,-75*
CCCc1cc2c(=O)c(-c3ccccn3)coc2cc1OC,-158*
COC(=O)c1ccc(NC(=O)Cn2nnc3ccccc32)cc1,-174*
COc1ccc(COC(=O)N/N=C/c2cccs2)cc1,-66*
Cc1ccsc1/C=N/Nc1nc2ccccc2s1,-148*
Cn1c(-c2cccs2)nc2ccccc21,-93*
O=C(NC1CCCCC1)c1cc(-c2ccc(Cl)cc2)on1,-115*
Nc1ccc2nc(-c3cccs3)[nH]c2c1,-156*
CCC(C)NC(=O)/C=C1\Sc2ccccc2NC1=O (stereo not given),-74*
SMILES,aSyn 5UTR act
Oc1ccc(/C(Cc2ccc3ccccc3n2)=N\Nc2ccccc2)c(O)c1,-90*
Cc1c(NS(C)(=O)=O)cccc1-c1nc2cccnc2s1,-64*
Cc1cccc(C)c1OCc1cc(C(=O)N2CCN(c3ccc(F)cc3)CC2)no1,-72*
CC(C)c1ccc(/C=N/Nc2ccc(C(=O)O)cc2)cc1,85
Cc1ccc(C)c(N=Nc2nc3ccccc3n2C)c1,-202*
CC(O)CNc1nc2sc3c(c2c(=O)n1CCc1ccccc1)CCCCC3 (stereo not given),-72*
Cc1ccc(NC(=O)Nc2ccc(F)cc2)nc1,-108*
Cc1cccc(-c2nc3cc([N+](=O)[O-])ccc3o2)c1,-130*
O=C(COc1ccccc1)Nc1ccccc1F,-140*
O=C(NCc1ccc(F)cc1)c1c2c(nc3ccccc13)CCC2,-71*
O=C(Nc1nc(-c2ccccn2)cs1)C12CC3CC(CC(O)(C3)C1)C2,-68*
c1ccc2[nH]c(SCc3cn4cccnc4n3)nc2c1,-63*
O=C(NC1CCCCCC1)c1cc2ccccc2oc1=O,-139*
COc1ccc(CNC(=O)Cn2cccc2C(=O)c2ccccc2)cc1,-69*
CC1CCN(C(=O)c2cc(-c3ccco3)on2)CC1,-140*
Cc1ccnc(NC(=S)NC(=O)/C=C/c2ccco2)c1,-334*
